Source: PubChem
mHTT-CaM PPI inh: disrupts binding of mutant huntingtin to calmodulin | P42858 | AlphaScreen His-mHTT/GST-CaM binding, luminescence | inhibition, % at 15 µM | hit rate 3.6% among 190,000
Pf apPOL inh: Pf-apPOL DNA polymerase inhibition | inhibition, % at 10 µM | Recombinant Pf-apPOL, molecular beacon fluorescence, 1.5 h | hit rate 0.25% among 210,000
Of the large screens only hits and unclear results are named; the others gave an inactive call; ! = not confirmed by another sample. Most compounds without a hit are left out; they make up all but 3.5% or so of the library. Rule as the data show it: active = inhibition above about 50%; inactive = the rest.

CCCn1c(C2CCN(C(=O)c3ccn(CC)n3)C2)nc2cccnc21 (configuration not stated)	none
CC(=O)Nc1cc(C(=O)NCC(C)C)c2ccc(C)nc2c1	none
CCCNc1cc(N2CCCC(CCC(=O)NCc3c(C)nn(C)c3C)C2)ncn1 (configuration not stated)	none
Cc1ccccc1N1C(=O)c2ccc(-c3nc4ccccc4o3)cc2C1=O	none
CCCNC(=O)c1sc2c(Cl)c(OC)ccc2c1Cl	mHTT-CaM PPI inh 100.3
CCCCNC(=O)c1cccc(N2CCNC(c3ccccc3)C2)n1 (configuration not stated)	none
O=[N+]([O-])c1cc(C(F)(F)F)cc([N+](=O)[O-])c1Sc1nc2ccccc2[nH]1	mHTT-CaM PPI inh 99
CC(=O)Nc1cc(C(=O)NCc2ccccc2C)c2ccc(C)nc2c1	mHTT-CaM PPI inh 73
COc1cc(OC)cc(C(=O)N2CC3CC(NC(=O)c4cccs4)C2C3)c1 (configuration not stated)	none
COc1cc(CNc2ccc3c(c2)CCC3)c([N+](=O)[O-])cc1OC	mHTT-CaM PPI inh 71
CS(=O)(=O)NCCNc1ccc([N+](=O)[O-])cc1Cl	none
CCc1ccc(NC(=O)C2CCN(S(=O)(=O)c3ccc(Br)s3)CC2)cc1	none
Cc1cccc(CC(=O)N2CCc3c(c(C(=O)NCc4ccc(Cl)cc4)nn3C)C2)c1	mHTT-CaM PPI inh 59
O=C(CSc1cn(CCNC(=O)c2ccccc2F)c2ccccc12)NCc1ccco1	none
COc1ccc2c(-c3ccc(SC)cc3)c(-c3ccccc3OC)sc2c1	none
Cc1ccsc1/C=C1\SC(=N)N(c2ccc(F)cc2)C1=O	none
COCC(=O)Nc1ccc(S(N)(=O)=O)cc1	none
CCOc1ccc(-c2cn(-c3ccc(Cl)cc3)c(=O)[nH]2)cc1	none
CC(C)(C)C(=O)Nc1ccc2c(c1)C(N1CCCCC1)=Nc1ccccc1O2	none
COc1ccc(/C=C/c2nc(N)nc(-c3ccccc3O)n2)cc1	none
Nc1nc(-c2ccc3c(c2)OCO3)cs1	none
Cc1nnc2cc(N3CCN(Cc4ccc(C(F)(F)F)cc4)CC3)cnn12	mHTT-CaM PPI inh 67
O=S(=O)(O)c1ccc(O)c2ncccc12	mHTT-CaM PPI inh 100
O=C1/C(=C/c2cc([N+](=O)[O-])c(Cl)cc2Cl)Sc2ccccc21	none
CC1C(=O)N(Cc2cn(CCC3OCCCO3)nn2)CCS(=O)(=O)N1Cc1ccc(-c2ccc(F)nc2)cc1 (configuration not stated)	none
COc1cc(Nc2ncc3c(n2)CCN(Cc2cccc(OC)c2OC)C3)cc(OC)c1	none
Cn1c(=O)c([N+](=O)[O-])c(NCc2ccccc2)c2ccccc21	none
COc1cccc(C2C3=C(CCCC3=O)Nc3nc(SCc4ccccc4F)nn32)c1 (configuration not stated)	none
N#CC1=C(N)OC2=C(C(=O)CC(c3ccccc3)C2)C1c1ccsc1 (configuration not stated)	none
O=C(O)CC1c2ccccc2Oc2ccccc21	none
O=C(Cc1c(F)cccc1Cl)Nc1nnc(C2CC(=O)N(c3ccccc3)C2)o1 (configuration not stated)	mHTT-CaM PPI inh 64
CN(C)c1ncncc1N1CCC(C(=O)N2CCN(c3cccc(Cl)c3)CC2)CC1	mHTT-CaM PPI inh 74.5
Cc1cc(Cl)ccc1-n1c(CCC(=O)O)ccc1-c1cccs1	mHTT-CaM PPI inh 68
CCn1cc(CN2CCC(C(=O)NCc3cccc(OC)c3)CC2)c2ccccc21	none
CC1CCC(C(=O)NC2CCc3[nH]c4ccc(Br)cc4c3C2)CC1 (configuration not stated)	mHTT-CaM PPI inh 97.0
O=C(Cc1ccccc1)NC(c1ccccc1Cl)c1ccc2cccnc2c1O (configuration not stated)	mHTT-CaM PPI inh 100
Cc1ccc(S(=O)(=O)Nc2cccc(F)c2)cc1	none
CCN1c2cc(C)ccc2-n2cccc2C12CCN(C(=O)NCC(=O)OC)CC2	mHTT-CaM PPI inh 75.6
CC(C)[C@@H](COc1ccccc1)N1CCN(Cc2ccccc2)CCC1=O	none
CN(C)C=Nc1c(C#N)cnn1-c1ncnc2sc(-c3ccccc3)cc12	mHTT-CaM PPI inh 82.0
CC(=Cc1ccccc1[N+](=O)[O-])c1cc2ccccc2c2ccccc12	none (no result: mHTT-CaM PPI inh)
Cc1nnc(NC(=O)C2CC(=O)N(CCc3c[nH]c4ccc(Cl)cc34)C2)s1 (configuration not stated)	none
Nc1ncnc(SC2=NCCS2)c1[N+](=O)[O-]	mHTT-CaM PPI inh 59.0
O=C(C1CCCCC1)N1C[C@@H](n2cc(-c3ccc(F)cc3)nn2)[C@H](O)C[C@@H]1c1ccccc1	none
CCOCCCNC(=O)C1CCN(c2cnn(Cc3ccccc3)c(=O)c2)CC1	none
O=C(c1ccccc1O)N1N=C(c2ccc(Cl)cc2)CC1(O)C(F)(F)F (configuration not stated)	mHTT-CaM PPI inh 59
COc1cccc2c1OC1(CCCCC1)N1N=C(c3ccc(C)o3)CC21 (configuration not stated)	mHTT-CaM PPI inh 80
O=C(CN1CCN(C(=O)NCc2ccc(F)cc2)CC1)c1ccco1	none
Cc1ccc(NC(=O)C2CCN(c3cccc(C)c3C)C2=O)cc1 (configuration not stated)	none
O=[N+]([O-])c1ncn(Cc2cccc(Br)c2)n1	none
COc1ccc(CNc2ccc3c(c2)OCO3)cc1Br	mHTT-CaM PPI inh 96
Cc1cc(C2C(C#N)=C(N)N(c3cccc(C(F)(F)F)c3)C3=C2C(=O)CCC3)c(C)s1 (configuration not stated)	mHTT-CaM PPI inh 61
CN(C)c1ccc(C(=O)Nc2nnc(-c3ccc(Br)cc3)o2)cc1	mHTT-CaM PPI inh 60
O=C(Nc1nc2n(n1)C(c1ccccc1)C=C(c1ccc(Cl)cc1)N2)c1ccco1 (configuration not stated)	none
CCc1ccc(NS(=O)(=O)c2ccc(OC)cc2)cc1	none
Cc1cccc(-c2noc(-c3cccnc3N3CCC(C(=O)NC4CC4)CC3)n2)c1	none
CC(C)(C)c1nnc(NC(=O)C2CC(=O)N(CCc3c[nH]c4ccc(Cl)cc34)C2)s1 (configuration not stated)	mHTT-CaM PPI inh 54.8
Cc1c(C(=O)ON=C(N)c2ccc(C(F)(F)F)cc2)oc2ccccc12	none (no result: mHTT-CaM PPI inh)
CCCCOC(=O)COc1cc2oc(=O)cc(C)c2cc1Cl	none
COc1cccc(CNC(=O)C2CCN(c3nccnc3Oc3cccc(OC)c3)CC2)c1	none
CN(c1ccc(F)cc1)S(=O)(=O)c1ccc2[nH]cc(C(=O)O)c(=O)c2c1	none
Cc1cc(C)cc(C(=O)NC2CCc3[nH]c4ccc(Br)cc4c3C2)c1 (configuration not stated)	none
COc1cccc(C2CC(c3ccccc3Cl)Nc3nc(N)nn32)c1 (configuration not stated)	none
CCn1nccc1C(=O)N1CCCC1c1ccccc1Cl (configuration not stated)	none
CC(C)(C)c1nc(CN2CCCCC2)cc(CN2CCCCC2)c1O	none
Cc1cccc(C2=NN(c3ccccc3)[C@@H](C(=O)N3CCOC3=O)[C@@H]2c2ccc([N+](=O)[O-])cc2)c1	mHTT-CaM PPI inh 54.4
O=C(Nc1ccc2c(c1)OCCO2)N1CCC2(CC1)Nc1cc(F)ccc1-n1cccc12	mHTT-CaM PPI inh 69
COc1ccc(O)c(C2=Nc3ccccc3N=C(c3cccc([N+](=O)[O-])c3)C2)c1	mHTT-CaM PPI inh 57
CCCCN(C)C(=O)c1ccc(CN2C(=O)C3CCCN3C(=O)c3ccccc32)cc1 (configuration not stated)	none
